Data on 69 compounds can be found in PubChem BioAssay AID1645887 (National Center for Advancing Translational Sciences (NCATS), 2021).

Molecules are shown by their SMILES. Values joined by “and” are separate entries in the source; they are usually repeats but may differ in a detail not shown here. Identical values can stand only once. The whole screen tested about 16,000 compounds, of which about 40 (0.2%) were called active. About 1% were inconclusive and are not listed. This is one part of a sample in which actives are shown more often than they occur. The call rests on the fitted dose curve; in most records, active means well fitted activation curve with a large enough effect; inconclusive means small, poorly fitted or top-dose-only effect, or another doubt; inactive means no such curve, though single readings can be large or run the other way. The source holds several records for some structures; these can differ, active in one and inactive in another.
On the % scale 0 is the no-effect control and ±100 the full control effect; potency means the concentration at half of the fitted maximal effect.

Chain of Rap guanine nucleotide exchange factor 4 (Homo sapiens) (Q8WZA2 whole entry, looked up): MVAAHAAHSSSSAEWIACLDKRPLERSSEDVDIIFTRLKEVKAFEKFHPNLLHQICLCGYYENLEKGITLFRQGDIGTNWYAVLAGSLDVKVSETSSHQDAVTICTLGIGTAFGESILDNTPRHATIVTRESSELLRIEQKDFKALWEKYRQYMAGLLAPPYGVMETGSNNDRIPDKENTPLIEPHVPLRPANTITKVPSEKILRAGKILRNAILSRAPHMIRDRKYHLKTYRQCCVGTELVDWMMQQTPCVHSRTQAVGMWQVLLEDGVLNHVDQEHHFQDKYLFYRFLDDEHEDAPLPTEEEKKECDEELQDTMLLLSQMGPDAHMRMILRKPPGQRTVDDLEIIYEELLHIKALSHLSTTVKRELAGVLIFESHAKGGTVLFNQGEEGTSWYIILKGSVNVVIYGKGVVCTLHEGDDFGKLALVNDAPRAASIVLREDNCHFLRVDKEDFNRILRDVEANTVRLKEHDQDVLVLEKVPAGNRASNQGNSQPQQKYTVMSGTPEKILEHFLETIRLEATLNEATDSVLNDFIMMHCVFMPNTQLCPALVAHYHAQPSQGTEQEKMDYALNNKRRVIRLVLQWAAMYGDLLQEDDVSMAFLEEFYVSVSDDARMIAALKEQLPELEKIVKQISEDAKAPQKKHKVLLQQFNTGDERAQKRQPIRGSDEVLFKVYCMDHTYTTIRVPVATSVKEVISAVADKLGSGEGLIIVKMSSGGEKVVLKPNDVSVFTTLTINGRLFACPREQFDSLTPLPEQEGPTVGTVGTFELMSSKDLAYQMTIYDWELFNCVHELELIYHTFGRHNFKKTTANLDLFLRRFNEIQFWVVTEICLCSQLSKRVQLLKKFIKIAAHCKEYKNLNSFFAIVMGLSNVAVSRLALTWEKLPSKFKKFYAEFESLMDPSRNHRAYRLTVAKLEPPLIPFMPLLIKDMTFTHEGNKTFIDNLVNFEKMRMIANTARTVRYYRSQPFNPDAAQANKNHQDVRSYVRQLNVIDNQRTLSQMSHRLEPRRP

This assay concerns the target Rap guanine nucleotide exchange factor 4 (Homo sapiens) (UniProt Q8WZA2). In words: Validation qHTS for agonist of cAMP-regulated guanine nucleotide exchange factor 4 (EPAC2).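 On activation: exchange makes BODIPY-GDP fluorescence drop when released from Rap1B; series mostly up to about 150 µM.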 The note with it: EPAC2 Rap1B BODIPY-GDP exchange, fluorescence; activation: stronger effect = higher value. A digest of the protocol:
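Fluorescent exchange assay: 100 nM EPAC2 with 250 nM RAP1B-BODIPY-GDP and 50 uM GDP; compound added, 5 min at room temperature, then read (ex 480/em 540 nm) every 5 min for 30 min. Normalized to 6.5 mM cAMP agonist control.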
For orientation: In qHTS, concentration-response curves come from the screen itself.
Regarding `O=C(O)CCC(=O)OC[C@@H](NC(=O)C(Cl)Cl)C(O)c1ccc([N+](=O)[O-])cc1` (stereo not given in full), the activation was -9.09% (inactive).

Consider `Cc1cc(N(C)C)cc(C)c1/C=C/c1cc[n+](C)c2ccccc12`, for which the activation was -16.7% (inactive).

On to `O=c1oc2c(O)c(O)cc3c(=O)oc4c(O)c(O)cc1c4c23`, for which the Potency was 126 µM (active) and the activation is 0.203% (inactive).

Consider `COc1ccc(-c2nc3cnc(OC)nc3n(C[C@H]3CCCO3)c2=O)cc1`, for which the activation was -6.48% (inactive).

For `CCOC(=O)Nc1ccc(NCc2ccc(F)cc2)nc1N`, the Potency is 112 µM (active).

Turning to `CCNc1ncc2nc(-c3cccc(C#N)c3)c(=O)n(Cc3cccc(OC)c3)c2n1`, the activation was 3.97% (inactive).

As for `CC(C)C[C@@H](CSc1ccccc1)N1CCN(C)CCC1=O`, the activation was -9.44% (inactive).

Regarding `COc1ccc(N2C(=O)[C@@H]3C[C@H]2CN3Cc2ccc3nccnc3c2)cc1Cl`, the activation is -3.06% (inactive).

In the case of `COc1ccccc1CCNc1ncnc2sc(C(=O)N3CCCC3)c(C)c12`, the activation was -2.93% (inactive).

As to `COc1cccc(Nc2ncc3nc(-c4cccs4)c(=O)n(-c4ccccc4)c3n2)c1`, the Potency was 50.1 µM (active).

Consider `COC(=O)C1C(O)CC[C@@H]2CN3CCc4c([nH]c5ccccc45)C3C[C@@H]12` (stereo not given in full), for which the activation was -7.23% (inactive) and -17.2% (inactive).

`OC(CN1CCCCC1)c1cc(-c2ccccc2)on1` (stereo not given): the activation was 8.32% (inactive).

Consider `O=C(C[N+]12CCCc3cccc(c31)CCC2)c1ccccc1`, for which the activation was -2.28% (inactive).

`Nc1ncnc2c1ncn2[C@@H]1O[C@H](COP(=O)(O)OP(=O)(O)OP(=O)(O)O)[C@@H](O)[C@H]1O`: the activation was 1.95% (inactive).

As for `C[C@]12CCC(=O)C=C1CCC1C3CC[C@](O)(C(=O)CO)[C@@]3(C)CC3OC312` (stereo not given in full), the activation is -18.8% (inactive).

In the case of `CC(=O)Nc1ccc(S[C@@H](CCN2CC[C@H](C(C)(C)C)CCC2=O)c2ccccc2)cc1`, the activation was -31.2% (inactive).

`COC(=O)C1CCN(Cc2ccc3c(c2)CN(C(=O)c2ccc(-n4cnnn4)cc2)CCO3)CC1`: the activation was -3.06% (inactive).

Consider `COc1ccccc1/C=C\C(=O)OC[C@@H]1CCCN2CCCC[C@H]12`, for which the activation is -21.1% (inactive).

As for `O=c1[nH]c(=O)n(C2CC(O)C(CO)O2)cc1F` (stereo not given), the activation is -6.18% (inactive).

Consider `N[C@@H](Cn1cc(I)c(=O)n(Cc2ccc(C(=O)O)cc2)c1=O)C(=O)O`, for which the activation is 2.18% (inactive).

With `COc1ccc(C(=O)N2CCC3(CC2)c2ccccc2[C@@H](NC(=O)c2ccccn2)[C@@H]3OC)c(O)c1`, the activation was 3.44% (inactive).

Consider `O=C(c1cccc(F)c1)N1CCC2(CC1)CN(c1ccccc1)C2`, for which the activation was 4.44% (inactive).

Consider `CC[C@@]1(O)C[C@H](O[C@H]2C[C@H](N(C)C)[C@H](O[C@H]3C[C@H](O)[C@H](O[C@H]4CCC(=O)[C@H](C)O4)[C@H](C)O3)[C@H](C)O2)c2c(cc3c(c2O)C(=O)c2c(O)cccc2C3=O)[C@H]1C(=O)OC`, for which the activation was 26% (inactive).

Turning to `CCOC(=O)C[C@H]1c2cc(F)ccc2S(=O)(=O)N1C1CCCC1`, the activation is -9.78% (inactive).

Turning to `CCN(CC)CCCC(C)Nc1c2ccc(Cl)cc2nc2ccc(OC)cc12` (stereo not given), the Potency was 89.1 µM (active).

Turning to `COCCn1c(=O)c(-c2ccc(F)cc2)nc2cnc(Nc3cccc(OC)c3)nc21`, the activation was 6.42% (inactive).

`CC[C@@]1(O)C(=O)OCc2c1cc1n(c2=O)Cc2cc3cc(O)ccc3nc2-1`: the activation is -2.34% (inactive) and 12.4% (inactive).

Turning to `CCCN(CCC)c1ccc(/C=C/c2ccnc3ccccc23)cc1`, the Potency is 100 µM (active).

In the case of `O=C1CCNCCN1[C@H](CO)c1ccccc1`, the activation is -16.1% (inactive).

Consider `O=C(CNC(=O)c1cccnc1)c1ccc(F)cc1`, for which the activation is -17.4% (inactive).

`Cc1cnc(SCCN2CCOCC2)nc1C1CCCN(C(=O)c2cccc3c(C)c(C)[nH]c23)C1` (stereo not given): the activation is -5.56% (inactive).

On to `CN(C)c1ccc(C(=C2C=CC(=[N+](C)C)C=C2)c2ccccc2)cc1`, for which the activation was -24.7% (inactive).

Regarding `Oc1cc(-c2nc3ccccc3s2)cc2c1OCCN(Cc1cccn1-c1ccccn1)C2`, the activation was 7.3% (inactive).

Regarding `O=C(c1cn(C2CCCN(Cc3cc(Cl)ccc3O)C2)nn1)N1CCCCC1` (stereo not given), the activation was -0.543% (inactive).

In the case of `Nc1ccc2cc3ccc(N)cc3nc2c1`, the Potency was 89.1 µM (active).

Take `Clc1cccc[n+]1CCc1ccccc1`: the activation is -40.7% (inactive).

For `CN1CCN(c2ncc3nc(-c4cn(C)c5ccccc45)c(=O)n(Cc4cccs4)c3n2)CC1`, the activation is -4.2% (inactive).

As to `OCCN(CCO)c1ccc(/C=C/c2ccnc3ccccc23)cc1`, the activation was -44.7% (inactive).

Turning to `CNS(=O)(=O)Cc1ccc2[nH]cc(CCN(C)C)c2c1`, the activation is -28% (inactive).

As to `Cc1cc2c(c(-c3cnccn3)c1)OC(CNC(=O)c1ccc(-n3nc(C)cc3C)cc1)C2` (stereo not given), the activation was -7.18% (inactive).

In the case of `CC(=O)O[C@H]1C[C@H]2CC[C@@H]3[C@H]4C[C@@H]([N+]5(C)CCCCC5)[C@@H](OC(C)=O)[C@]4(C)CC[C@@H]3[C@@]2(C)C[C@@H]1[N+]1(C)CCCCC1`, the activation was -8.62% (inactive).

Regarding `O.O.O.O.O.O.O.O=S(=O)([O-])[O-].[Co+2]`, the activation was -48.9% (inactive).

For `COc1cc2c(cc1OC)C(=O)N(C)CC2`, the activation is -9.91% (inactive).

Turning to `CC(C)(CNC(=O)c1cnn(-c2nccc(-c3ccccc3F)n2)c1C1CC1)N1CCOCC1`, the activation is -17.8% (inactive).

`COCC(=O)N1CCC2(CC1)CN(c1cccc(-c3ccccc3)c1)C2`: the activation was -17% (inactive).

For `COC(=O)C1C(O)CC[C@H]2CN3CCc4c([nH]c5ccccc45)C3C[C@H]12` (stereo not given in full), the activation was 2.5% (inactive).

With `O=c1c(-c2ccccc2)nc2cnc(Oc3ccccc3)nc2n1Cc1cccs1`, the activation is -18.6% (inactive).

As to `COc1c(O)cc2c(=O)oc3c(OC)c(O)cc4c(=O)oc1c2c34`, the activation was -13.8% (inactive).

Turning to `CC(=O)c1ccc(F)c(-c2cc(C)cc3c2OC(CNC(=O)C[C@@H]2C[C@@H](C)NC(=S)N2)C3)c1` (stereo not given in full), the activation is -13.4% (inactive).

Consider `CN(C)c1ccc(/C=C/c2ccc3cc(N(C)C)ccc3n2)cc1`, for which the activation was 0.661% (inactive).

With `O=C(O)c1cccc(/C=C2/C[C@@H]3[C@@H](/C=C/[C@@H](O)C4CCCCC4)[C@H](O)C[C@@H]3O2)c1`, the activation was 15.9% (inactive).

For the compound `CC(=O)[C@]1(O)Cc2c(O)c3c(c(O)c2[C@@H](O[C@H]2C[C@H](N)[C@H](O)[C@H](C)O2)C1)C(=O)c1c(O)cccc1C3=O`, the Potency was 100 µM (active).

Consider `C=C1CCC(OC(C)=O)/C(C)=C/CC2[C@H]1CC2(C)C` (stereo not given in full), for which the activation was -15.7% (inactive).

Take `CCCN1CCC(=O)N([C@H](CSc2ccccc2)c2ccccc2)CC1`: the activation was -10.4% (inactive).

Take `N#CCCn1c(=O)c(-c2cccs2)nc2cnc(Nc3ccccc3)nc21`: the activation was -2.03% (inactive).

For `CC1CN(c2cc3c(cc2F)c(=O)c(C(=O)O)cn3-c2ccc(F)cc2F)CCN1` (stereo not given), the activation was -22.2% (inactive).

In the case of `CC(C)NC(=O)N1CCC2(CC1)CCN(S(=O)(=O)c1ccccc1)CC2`, the activation is -7.09% (inactive).

Turning to `c1ccc2nc3ccccc3cc2c1`, the activation is -8.02% (inactive).

Consider `CCn1c(-c2ccccc2F)nc2cc(NC(C)=O)cc(C(=O)N3CCNC(=O)C3CC(=O)OC)c21` (stereo not given), for which the activation was -2.82% (inactive).

As to `Cc1cc(CC(=O)O)c(C)n1-c1ccc(Cl)cc1`, the activation was -0.347% (inactive).

Regarding `COc1cccc(Cn2c(=O)c(C)nc3cnc(N4CCOCC4)nc32)c1`, the activation was 1.39% (inactive).

In the case of `CC(=O)Oc1ccc2c(c1)CCC1C2CC[C@]2(C)C(OC(C)=O)CCC12` (stereo not given in full), the activation was -1.9% (inactive).

`COc1cccc(Cn2c(=O)c(-c3ccc(F)cc3)nc3cnc(N4CCNCC4)nc32)c1`: the activation was 12.8% (inactive).

In the case of `CCCCCCC[n+]1ccc(/C=C/c2c(C)[nH]c3ccccc23)cc1`, the Potency was 25.1 µM (active).

In the case of `CC(N)(COP(=O)(O)O)C(=O)O` (stereo not given), the activation was 4.78% (inactive).

Take `C[N+]1(Cc2ccccc2)CCC(C(=O)OCC2CCCC2)CC1` (stereo not given): the activation was -12.2% (inactive).

With `Cc1cc2nc3c(=O)[nH]c(=O)nc-3n(C[C@H](O)[C@H](O)[C@H](O)COP(=O)(O)OP(=O)(O)OC[C@H]3O[C@@H](n4cnc5c(N)ncnc54)[C@H](O)[C@@H]3O)c2cc1C`, the Potency is 89.1 µM (active).

As to `Cc1noc(C)c1-c1nccc(NC2CC2)n1`, the activation was -2.86% (inactive).

For `COCc1ccc(CN2CCOc3c(O)cc(-c4cc(C)c5ccc(F)cc5n4)cc3C2)o1`, the activation is 8.6% (inactive).
